# Assay results as given in the supplement of paper PMC10646978.
# ± gives the standard deviation.
# Experiments:
# Conditions in all cases: modulator concentration 10 µM
# [1] = system: RAW-Dual (murine macrophage reporter line); assay: NF-kB reporter (SEAP) activity fold change vs agonist alone; higher = enhanced NF-kB activity
# Outline: (§1)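 Compound reached 10 μM final in each well by pin transfer, onto RAW-Dual murine macrophage reporter cells seeded at 50 000 per well in 384-well plates. After 1 hour at 37 °C, the cells were stimulated overnight with a PRR agonist. SEAP in the supernatant was read with QUANTI-Blue at 620 nm absorbance for NF-κB, and Lucia luciferase was read with QUANTI-Luc luminescence for IRF. Each signal was turned into fold change against the mean agonist-only control on the same plate, and two replicate plates were averaged with propagated errors.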
# [2] = system: RAW-Dual (murine macrophage reporter line); assay: IRF reporter (Lucia luciferase) activity fold change vs agonist alone; higher = enhanced IRF activity
# Outline: as §1
# [3] = system: RAW-Dual (murine macrophage reporter line); assay: viability score (confluency relative to resting cells, overnight) (fraction); higher = more viable, active = viable (0.7 or more)
# Outline: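 RAW-Dual macrophages in 384-well plates were exposed overnight to compound at 10 μM final. Confluency was imaged with IncuCyte, and two confluency masks were generated with IncuCyte software over all imaged wells. The viability score is confluency expressed relative to resting cells. Compounds were called viable if both masks exceeded 70% of resting cells.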
# [4] = agonist: CpG ODN 1826 0.5 ug/mL
Compound,"NF-kB reporter [1, 4]",NF-kB reporter ([1]; agonist: LPS 0.1 ug/mL),NF-kB reporter ([1]; agonist: MPLA […]),IRF reporter ([2]; agonist: 3'3'-cGAMP 10 ug/mL),IRF reporter ([2]; agonist: LPS 0.1 ug/mL),IRF reporter ([2]; agonist: MPLA […]),viability score [3]
COc1ccc(Cl)cc1NS(=O)(=O)c1c(C)cc(C)cc1C,0.993 ± 0.14,0.937 ± 0.062,1.46 ± 0.12,1.24 ± 0.11,1.16 ± 0.11,1.04 ± 0.12,0.982 (active)
Brc1c(NC2=NCCN2)ccc2nccnc12 [Prestw-1751],1.24 ± 0.13,0.858 ± 0.079,0.97 ± 0.035,1.02 ± 0.043,1.01 ± 0.054,1.01 ± 0.12,0.996 (active)
O=S(=O)(c1ccc(F)cc1)n1cccc1,0.812 ± 0.065,0.746 ± 0.047,1.09 ± 0.096,1.02 ± 0.05,1.49 ± 0.087,1.72 ± 0.22,0.988 (active)
CCOc1cc2ncc(C#N)c(Nc3ccc(F)c(Cl)c3)c2cc1NC(=O)/C=C/CN(C)C,0.714 ± 0.27,0.512 ± 0.048,0.445 ± 0.097,0.158 ± 0.019,0.374 ± 0.04,0.22 ± 0.019,0.968 (active)
N#Cc1cc(-c2n[nH]c(-c3ccncc3)n2)ccn1,0.998 ± 0.19,1.06 ± 0.32,0.958 ± 0.077,0.891 ± 0.035,1.13 ± 0.25,1.12 ± 0.28,1 (active)
CN1C[C@@H]2c3ccccc3Oc3ccc(Cl)cc3[C@H]2C1.O=C(O)/C=C\C(=O)O,0.164 ± 0.03,0.821 ± 0.14,0.908 ± 0.14,0.475 ± 0.044,0.914 ± 0.088,1.07 ± 0.13,0.252 (inactive)
C=CCN1C(=O)C(=C2SC(=S)N(C)C2=O)c2ccccc21,0.76 ± 0.072,0.833 ± 0.085,1.03 ± 0.12,0.971 ± 0.05,1.33 ± 0.078,1.42 ± 0.15,0.997 (active)
CS(=O)(=O)O.Cc1ccc(NC(=O)c2ccc(CN3CCN(C)CC3)cc2)cc1Nc1nccc(-c2cccnc2)n1,0.119 ± 0.03,1.27 ± 0.28,1.89 ± 0.17,0.201 ± 0.0064,0.97 ± 0.18,1.75 ± 0.3,0.957 (active)
CCc1cnn2c(NCc3ccc[n+]([O-])c3)cc(N3CCCC[C@H]3CCO)nc12,0.338 ± 0.018,0.0505 ± 0.0045,0.114 ± 0.0049,0.0244 ± 0.0044,0.0353 ± 0.0054,0.0374 ± 0.0047,0.0417 (inactive)
COc1ccc(CN(CCN(C)C)c2ccccn2)cc1.O=C(O)/C=C\C(=O)O,0.568 ± 0.15,1 ± 0.053,1.01 ± 0.094,0.834 ± 0.073,0.773 ± 0.13,0.78 ± 0.087,0.946 (active)
CC(=O)C(C(=O)Nc1ccc(F)cc1)C(c1ccc(Cl)cc1Cl)C(C#N)C#N (centres undefined),0.894 ± 0.054,0.93 ± 0.057,0.915 ± 0.093,0.903 ± 0.04,1.1 ± 0.075,1.02 ± 0.26,1.01 (active)
O=c1ccc(-c2ccncc2)nn1CC1CCN(CC(F)(F)F)CC1,0.924 ± 0.046,0.973 ± 0.077,0.955 ± 0.051,0.858 ± 0.043,0.884 ± 0.07,0.832 ± 0.17,0.964 (active)
Cc1cc(N2CCCC2)nc(Nc2ccc(NC(=O)CC(C)C)cc2)n1,0.131 ± 0.01,1.18 ± 0.087,1.31 ± 0.13,0.947 ± 0.04,1.3 ± 0.14,1.49 ± 0.2,0.939 (active)
O=C(Nc1cc(C(F)(F)F)cc(C(F)(F)F)c1)c1c(F)cccc1F,0.953 ± 0.099,1.07 ± 0.075,0.911 ± 0.069,0.987 ± 0.07,1.29 ± 0.14,1.07 ± 0.072,1.01 (active)
Cc1ccc(S(=O)(=O)n2cnc3ccccc32)cc1C,0.594 ± 0.066,1.11 ± 0.065,1.07 ± 0.064,1.12 ± 0.042,1.37 ± 0.12,1.06 ± 0.07,0.988 (active)
CC(CCc1ccccc1)NCC(O)c1ccc(O)c(C(N)=O)c1.Cl (centres undefined),1.04 ± 0.15,1.18 ± 0.088,1.1 ± 0.061,0.944 ± 0.033,1.11 ± 0.095,1.22 ± 0.23,0.984 (active)
CNCCCC12CCC(c3ccccc31)c1ccccc12.Cl,0.507 ± 0.083,1.1 ± 0.24,1.32 ± 0.074,0.542 ± 0.038,1.36 ± 0.34,2.48 ± 0.34,0.29 (inactive)
CCCC(CCC)C(N)=O,1.09 ± 0.093,0.95 ± 0.083,0.999 ± 0.023,1.08 ± 0.17,1.04 ± 0.12,0.983 ± 0.19,0.996 (active)
Cc1cc(OCc2nc(-c3ccc(Cl)cc3Cl)no2)ccc1Br,1.03 ± 0.17,0.988 ± 0.12,1.63 ± 0.8,0.984 ± 0.039,1.15 ± 0.13,1.15 ± 0.21,1.01 (active)
O=C(NC1CC2CCC1C2)c1ccccc1Cl (centres undefined),0.725 ± 0.064,0.801 ± 0.047,1.08 ± 0.099,0.983 ± 0.049,1.35 ± 0.12,1.51 ± 0.24,1.02 (active)
Cc1nc(-c2ccc(S(=O)(=O)NC3CCc4nc(N(C)C)ncc4C3)cc2)co1 (centres undefined),0.877 ± 0.065,1.21 ± 0.1,1.05 ± 0.053,1.14 ± 0.074,1.21 ± 0.091,1.35 ± 0.27,0.919 (active)
C=CCc1ccc(O)c(OC)c1,1.05 ± 0.29,0.913 ± 0.095,1.14 ± 0.097,0.524 ± 0.019,1.05 ± 0.14,1.01 ± 0.12,0.659 (inactive)
Cc1cc(Cl)ccc1OCC(O)CN1CC(C)OC(C)C1.Cl (centres undefined),0.764 ± 0.068,0.939 ± 0.1,0.934 ± 0.081,0.937 ± 0.043,1.05 ± 0.068,1.01 ± 0.087,0.977 (active)
O=S(=O)(NCCOCc1ccccc1)c1ccccc1,1.13 ± 0.093,1.05 ± 0.076,1.04 ± 0.14,1.02 ± 0.068,1.19 ± 0.18,1.27 ± 0.21,0.966 (active)
COC1CC2CCC(C1)N2S(=O)(=O)c1ccc(Br)cc1 (centres undefined),0.93 ± 0.089,1.05 ± 0.1,0.909 ± 0.04,1.01 ± 0.11,1.22 ± 0.16,1.15 ± 0.24,1.01 (active)
COC(C)(CNC(=O)c1cc2ccccc2[nH]1)c1ccccc1F (centres undefined),0.825 ± 0.035,0.96 ± 0.081,1.06 ± 0.057,0.944 ± 0.063,1.01 ± 0.17,1.11 ± 0.22,0.94 (active)
CC(C)OC(=O)c1c(NC(=O)C2CC=CCC2C(=O)O)sc2c1CCCC2 (centres undefined),0.92 ± 0.12,0.999 ± 0.056,0.901 ± 0.054,0.965 ± 0.024,1.29 ± 0.18,1.14 ± 0.28,1.01 (active)
